# KCNQ2 pot = potentiators of rat KCNQ2 potassium channel | B-score at 10 µM | 0.54% of 310,000 active | O88943 | CHO-K1 KCNQ2, FluxOR thallium flux fluorescence; hits give high values;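 active = fluorescence ratio B-score at least 3 SD of library B-scores, with initial fluorescence B-score within 3 of them, cut at about 5.3 in these data; same plate scores as AID 2156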;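 note: B-score of peak minus minimum over baseline fluorescence ratio after K+ and Tl+ stimulus; positive B-score means potentiation of KCNQ2 with more thallium influx and brighter signal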
# KCNQ2 block = inhibitors of rat KCNQ2 potassium channel; O88943; CHO-K1 KCNQ2, FluxOR thallium flux, 20 min; hits give low values; B-score at 10 µM; 1.1% of 310,000 active;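 active = fluorescence ratio B-score at most minus 3 library SDs, with starting brightness B-score within 2 library SDs, cut at about -5.5 in these data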
# Kir21 confirm = confirmation of mouse Kir2.1 potassium channel inhibitors; AID 2032; Tl flux remaining, % of negative control (hits give low values), % at 10 µM; shares compounds with KCNQ2 pot; 41% of 2,300 active; Kir2.1-expressing cells, FluxOR thallium flux fluorescence; hits give low values;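 active = Primary-screen hit whose thallium flux fell at least 3 control SD below untreated wells in both duplicates, with normal baseline fluorescence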;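 note: 0% = blank wells without stimulus and 100% = stimulated no-compound controls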
# Target sequence (P35561 whole entry, looked up): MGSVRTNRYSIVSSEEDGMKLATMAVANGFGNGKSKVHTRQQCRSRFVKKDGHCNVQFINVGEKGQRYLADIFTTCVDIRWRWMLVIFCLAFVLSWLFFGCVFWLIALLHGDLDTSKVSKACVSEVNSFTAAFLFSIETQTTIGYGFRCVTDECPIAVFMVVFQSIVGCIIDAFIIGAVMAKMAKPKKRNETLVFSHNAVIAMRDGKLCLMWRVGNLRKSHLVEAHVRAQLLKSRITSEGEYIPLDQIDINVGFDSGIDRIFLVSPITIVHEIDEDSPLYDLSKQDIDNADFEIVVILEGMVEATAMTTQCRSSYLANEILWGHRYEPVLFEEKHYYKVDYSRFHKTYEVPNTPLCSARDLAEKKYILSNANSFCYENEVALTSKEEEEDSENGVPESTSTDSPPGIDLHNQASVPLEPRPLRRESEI
# HEK293 Tl flux = counter-screen for Kir2.1 inhibitors: effect in parental HEK293 cells; shares compounds with KCNQ2 pot; FluxOR thallium flux fluorescence; 0% = unstimulated blank wells; FluxOR signal as % of negative control (100 = no effect), % at 10 µM; 19% of 2,300 active; AID 2105;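 active = dye signal at least 3 control SD above or below untreated wells in both duplicates, raw fluorescence within 3, either direction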;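 note: percent is based on the flux ratio of peak minus minimum fluorescence over baseline F0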
# CHO-K1 Tl ctr = counter-screen for KCNQ2 potentiators: effect in parental CHO-K1 cells; 43% of 1,200 active; activity increase over 3SD of controls, % at 10 µM; AID 2282; shares compounds with KCNQ2 pot; FluxOR thallium flux fluorescence; zero = vehicle mean+3SD, 100% = vehicle-minus-blank window;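 active = signal rise of at least 3 SD above the untreated control mean, in both duplicate wells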;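 note: counter screen of KCNQ2 potentiator hits so any rise reflects channel-independent effects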
# KCNQ1 sel pot = tests whether KCNQ2 potentiators also act on human KCNQ1 | shares compounds with KCNQ2 pot | CHO KCNQ1 stable, FluxOR thallium flux fluorescence; beyond 3SD, as % of vehicle-control signal | activation over 3SD threshold, % at 10 µM | 28% of 1,200 active | AID 2283;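 active = fluorescence ratio rise of at least 3 SD of vehicle wells above their mean, in both replicate wells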;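 note: 0% = vehicle mean plus 3 SD and 100% = vehicle minus unstimulated blank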
# KCNQ2 pot conf = rat KCNQ2 channel potentiator confirmation; shares compounds with KCNQ2 pot; CHO-KCNQ2 cells, FluxOR thallium flux fluorescence; potentiation, less the hit threshold, % at 10 µM; 68% of 1,200 active;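 active = fluorescence ratio rising 3 SD or more over the vehicle control mean in both replicates, plus primary screen hit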;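 note: peak minus minimum thallium fluorescence divided by baseline after K/Tl stimulus; 0% = vehicle mean plus 3 SD and 100% = vehicle minus unstimulated blank difference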
# Kir21 spec = selectivity of KCNQ2 potentiators: effect on mouse Kir2.1 | shares compounds with KCNQ2 pot | HEK293 Kir2.1, FluxOR thallium flux fluorescence | 2% of 1,200 active | AID 2345 | activity over 3SD threshold, % at 10 µM;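 active = fluorescence ratio rise of at least 3 SD above the vehicle-control mean, seen in both replicates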;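 note: 0% = vehicle mean plus 3 SD and 100% = vehicle minus no-stimulus blank window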
# KCNQ2 W236L MoA = potentiates the retigabine-insensitive rat KCNQ2 W236L mutant channel; shares compounds with KCNQ2 pot; CHO KCNQ2-W236L, automated patch clamp current; current increase over 3SD of negative controls (%), hits give high values, % at 25 µM; 10% of 940 active; AID 2558;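 active = current increase at least 3 SD of the untreated controls above them in both duplicate recordings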
# * = called active by the depositor; i = inactive; . = not tested or not shown. The list is not random: actives were taken first. Their share in the collection is about 1.6%.
SMILES,KCNQ2 pot,KCNQ2 block,Kir21 confirm,HEK293 Tl flux,others
CCOC(=O)c1c(-c2ccccc2)c2cc(OC)ccc2n1CCCN(C)C,.,i,36%*,i,
Cc1ccc(CC2SC(N=C(N)N)=NC2=O)cc1 (centres undefined),.,i,.,.,
COc1ccc(Cn2c(=O)[nH]c3cc(C(=O)N4CCN(Cc5ccccc5)CC4)ccc3c2=O)cc1,.,i,.,.,
CCCc1nc(NC(=O)c2ccccc2)nc(NC(=O)c2ccccc2)n1,0.65,i,.,.,
CCOC(=O)c1ccc(CN2Cc3ccccc3C2=O)cc1,1,i,.,.,
CCCCc1ccc(-c2ccc(C)cc2O)nc1,3.3,i,.,.,
CCOC(=O)c1ccc(NC(=O)C(C)NS(=O)(=O)c2ccc(OC)cc2)cc1 (centres undefined),5.8*,i,i,i,CHO-K1 Tl ctr=34*;KCNQ1 sel pot=-3;KCNQ2 pot conf=-44;Kir21 spec=-39
O=C(OCc1nnc(-c2ccccc2)o1)c1ccc(-n2cnnn2)cc1,0.35,i,.,.,
CC1(c2ccc(Cl)cc2)NC(=O)N(CC(=O)Nc2cccnc2Cl)C1=O (centres undefined),1.4,i,.,.,
CCOc1ccc(CN2CCC(Cc3ccccc3)CC2)cc1,0.4,i,41%*,i,
COCc1nc2ccccc2n1CCc1ccccc1,.,i,.,.,
CCCCCCCC(=O)N/N=C/c1ccco1,11*,i,i,i,CHO-K1 Tl ctr=0.0*;KCNQ1 sel pot=2.6*;KCNQ2 pot conf=59*;Kir21 spec=-37;KCNQ2 W236L MoA=i
COc1c(/C=N/Nc2nc(N3CCCCC3)nc(N3CCCCC3)n2)cccc1[N+](=O)[O-],.,i,.,.,
COCCOc1ccc(C(F)(F)F)cc1NC(=O)c1ccc(C)cc1,.,i,.,.,
COc1cccc(CN2CC(C(=O)NCCc3ccccc3C(F)(F)F)CCC2=O)c1 (centres undefined),0.04,i,.,.,
CCC(C)(C)NC(=O)Cn1c(-c2ccc(C)cc2)noc1=O,.,i,.,.,
O=C(NCCc1ccccc1)c1cccc(N2CCCC2=O)c1,.,i,.,.,
COC(=O)c1cn(CCOc2ccccc2)c2ccccc12,.,i,.,.,
CCN(CC)S(=O)(=O)c1ccc2c(c1)N(CC(=O)N1CCCC1)C(=O)CO2,.,i,.,.,
CC(=O)OC1=C(C#N)Cn2ccc3cccc1c32,1.9,i,55%*,i,
Cc1c(C(=O)N(C)Cc2ccc(OC(F)F)cc2)oc2ccccc12,.,i,.,.,
S=C(NCc1ccc2c(c1)OCO2)NC1CCN(Cc2ccccc2)CC1,1,i,40%*,126%*,
COc1ccc(CNCc2cn(-c3cccc(F)c3)nc2-c2ccc(C)o2)cc1,.,i,.,.,
CC(=O)C(Cc1ccccc1)NC(=O)CN1CCc2ccccc2C1 (centres undefined),.,i,.,.,
CC(CNc1ccccc1O)C(=O)O (centres undefined),0.31,i,.,.,
SMILES,KCNQ2 pot,KCNQ2 block,Kir21 confirm,HEK293 Tl flux,others
Cn1c(=O)c2[nH]c(-c3ccc(S(=O)(=O)O)cc3)nc2n(C)c1=O,.,i,.,.,
O=C(CC12CC3CC(CC(C3)C1)C2)Nc1c(F)cccc1F,10*,i,i,i,CHO-K1 Tl ctr=-6;KCNQ1 sel pot=-25;KCNQ2 pot conf=33*;Kir21 spec=-26;KCNQ2 W236L MoA=i
Cc1ccc(C(=O)Nc2nc3ccccc3c(=O)s2)cc1,6.1*,i,i,254%*,CHO-K1 Tl ctr=-14;KCNQ1 sel pot=-15;KCNQ2 pot conf=-2;Kir21 spec=-17
C=CCn1c(SC/C=C/c2ccccc2)nnc1-c1sc(N)nc1C,.,i,60%*,i,
CC(C)C(OC(=O)CN1C(=O)COc2ccccc21)C(=O)NC1CCCCC1 (centres undefined),0.33,i,.,.,
CCOc1ccc(N(Cc2ccc(OC)cc2)C(=O)c2ccco2)cc1,.,i,.,.,
CCOCCn1c(=O)c2c(nc3n2CCCN3CCc2ccccc2)n(C)c1=O,1.2,i,.,.,
COc1ccc(NC(=O)c2ccc3nc(-c4ccccc4)c(-c4ccccc4)nc3c2)c(OC)c1,.,i,.,.,
CCn1c2c(c(=N)c3c1CCC3)CCCC2,0.8,i,.,.,
COc1ccc(Cl)cc1NC(=O)NCC1CCN(Cc2cc(C)ccc2C)CC1,.,i,.,.,
Cn1cc(CN2CCC(C(O)c3cccs3)CC2)c(-c2ccccc2F)n1 (centres undefined),0.01,i,.,.,
CCN(C(=O)COC(=O)c1ccc(Cl)c(N)c1)C1CCS(=O)(=O)C1 (centres undefined),0.31,i,.,.,
CCOc1cc(/C=C2\C(=O)ON=C2c2ccccc2)cc(Br)c1O,2,i,i,46%*,
CCOC(=O)C1=C[C@]2(CC)CCCN3CCc4c(n1c1ccccc41)[C@@H]32,10*,i,.,.,CHO-K1 Tl ctr=-4;KCNQ1 sel pot=61*;KCNQ2 pot conf=39*;Kir21 spec=-58;KCNQ2 W236L MoA=i
Oc1c(Br)cc(Br)cc1C=Nc1cccnc1,8.4*,i,i,i,CHO-K1 Tl ctr=-10;KCNQ1 sel pot=-14;KCNQ2 pot conf=17*;Kir21 spec=-39;KCNQ2 W236L MoA=i
Cc1ccccc1NC(=O)COc1ccccc1C,.,i,.,.,
O=C(NCc1ccc2c(c1)OCO2)c1nc(Cn2cc(Br)cn2)no1,0.03,i,.,.,
CCc1nnc(NC(=O)c2nc(S(=O)(=O)Cc3cccc(C)c3)ncc2Cl)s1,18*,i,.,.,CHO-K1 Tl ctr=5.0*;KCNQ1 sel pot=-1;KCNQ2 pot conf=64*;Kir21 spec=-57;KCNQ2 W236L MoA=19%*
CCCOc1cc(N(CC)CC)ccc1/C=C(/C#N)c1nc2ccc(C)cc2[nH]1,.,i,.,.,
Cc1cc(NC(=O)CSc2nnc(COc3ccccc3)n2Cc2ccco2)no1,0.85,i,.,.,
CCOC(=O)/C(C(=Nc1ccccc1)Nc1ccccc1)=C(\C)O,.,i,.,.,
CC(C)Oc1ccccc1NC(=O)CSc1nc2ccccc2c(=O)n1C,1.2,i,58%*,i,
OC(CNCc1ccccc1F)COc1cccc2ccccc12 (centres undefined),.,i,72%*,i,

# Compound activity: PubChem BioAssay, Johns Hopkins Ion Channel Center
